Sampled rows, rich in hits. Any-hit rate of the full collection: about 15%.
Gal4-VP16 FLuc – Gal4-VP16 reporter inhibition counter-screen | Drosophila S2 Gal4-VP16 UAS-luciferase, luminescence, 20 h | 310,000 tested, 3.5% active | Potency, µM (titrated, usually from 53.6 µM), for inactives: at the top dose activity, negative = inhibition, hits mostly inhibitors;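 further: Gal4-VP16 expression switched on by copper sulfate through the metallothionein promoter; nearly all actives have a fitted effect of over 50% in size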
RORgamma inh – inhibitors of mouse ROR gamma transcriptional activity. 310,000 tested, 5.4% active. Potency, µM (doses to about 53.6 µM), for inactives: at the highest dose activity change, negative = inhibition, hits mostly inhibitors. Drosophila S2 Gal4-RORgamma UAS-luciferase reporter, 20 h. P51450. AID 2551; further: nearly all actives have a fitted effect of over 60% in size
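Drosophila Schneider cells stably carrying a metallothionein-driven Gal4 DBD–ROR gamma fusion and a UAS-Photinus luciferase reporter were exposed to compound for 1 hr, then induced with copper sulfate (700 uM final) for 20 hr at ambient temperature before luminescence reading.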
ALOX12 inh – ALOX12 (human) lipoxygenase inhibition | 580,000 tested, 1.1% active | Potency, µM (series often up to 108 µM), for inactives: top-dose activity change, negative = inhibition, usual class: inhibitors | purified 12hLO, xylenol orange hydroperoxide absorbance | AID 1671190
Target sequence (P18054 whole entry, looked up): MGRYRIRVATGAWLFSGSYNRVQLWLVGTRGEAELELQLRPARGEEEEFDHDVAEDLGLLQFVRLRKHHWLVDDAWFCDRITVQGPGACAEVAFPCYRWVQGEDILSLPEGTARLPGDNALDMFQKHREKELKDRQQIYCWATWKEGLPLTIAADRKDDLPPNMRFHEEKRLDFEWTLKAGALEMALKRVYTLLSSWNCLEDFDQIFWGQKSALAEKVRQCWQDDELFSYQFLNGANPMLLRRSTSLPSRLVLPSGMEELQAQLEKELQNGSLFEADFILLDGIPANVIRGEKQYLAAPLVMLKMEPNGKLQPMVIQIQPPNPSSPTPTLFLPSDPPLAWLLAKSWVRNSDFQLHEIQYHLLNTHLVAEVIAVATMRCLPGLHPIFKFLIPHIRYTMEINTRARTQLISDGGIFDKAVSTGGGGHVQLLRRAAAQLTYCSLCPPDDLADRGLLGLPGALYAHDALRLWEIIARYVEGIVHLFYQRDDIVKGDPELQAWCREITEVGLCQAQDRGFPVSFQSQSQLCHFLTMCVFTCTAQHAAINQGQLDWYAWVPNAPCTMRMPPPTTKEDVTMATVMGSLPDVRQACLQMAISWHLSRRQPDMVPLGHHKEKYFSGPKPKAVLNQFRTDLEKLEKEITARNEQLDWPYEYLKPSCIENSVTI
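Purified human 12hLO (150 nM final) in 25 mM Hepes, 0.01% Triton X-100, pH 7.0 was preincubated 15 min at room temperature with compound. Then 40 uM arachidonic acid was added, 30 min. Hydroperoxide was read by Fe-XO absorbance ratio 573/405 nm.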
ELG1 DNA repair – inhibitors of ELG1-dependent DNA repair in HEK293T cells. HEK293T ELG1-luciferase reporter, luminescence, 16 h; DNA damage induced by 5-fluorouridine. Potency, µM (titrated, usually from 46.1 µM), for inactives: top-dose activity change, negative = inhibition, usual class: inhibitors. 330,000 tested, 2.3% active. AID 504467; further: nearly all actives have a fitted effect of over 55% in size
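Overnight (16 hr) co-exposure of 2,000 cells/well to 5-fluorouridine and compound at 37 °C preceded detection. Luciferase was quantified via ONE-Glo luminescence; loss of signal denotes inhibition.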
DT40 TDP1 CPT – DT40-hTDP1 cell growth loss with CPT; chicken DT40 Tdp1-/-;hTDP1 cells + 20 nM CPT, ATP luminescence, 48 h; Potency, µM (series often up to 46.2 µM), inactives show top-dose activity change, negative = growth inhibition, most hits filed as inhibitors; 420,000 tested, 12% active; further: nearly all actives have a fitted effect of over 55% in size
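Cell growth measured by CellTiter-Glo luminescence after a minimum 48 h, 37 C compound exposure with 20 nM CPT in Tdp1-knockout DT40 cells stably expressing hTDP1, seeded 400/well; qHTS titration format.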
DT40 TDP1 no CPT – qHTS for Inhibitors of human tyrosyl-DNA phosphodiesterase 1 (TDP1): qHTS in cells in absence of CPT. DT40 Tdp1-/- hTDP1 cells, no CPT, ATP luminescence, 48 h. Potency, µM (series often up to 46.2 µM), inactives show at the top dose activity change, negative = growth inhibition, hits mostly inhibitors. 420,000 tested, 15% active. AID 686978, 2013; further: nearly all actives have a fitted effect of over 55% in size
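Stably hTDP1-transfected Tdp1-null chicken DT40 cells were treated with library compounds minus camptothecin and grown for at least 48 hr at 37 °C, after which cellular ATP was quantified by luminescence.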
Active calls of the source: *; i = inactive; ? = inconclusive; . = no result shown. The call rests on the fitted dose curve; in most records, active means well fitted curve in the direction sought with a large enough effect; inconclusive means small, poorly fitted or top-dose-only effect, or another doubt; inactive means no such curve, though single readings can be large; an effect the other way counts as inactive or inconclusive. On the % scale 0 is the no-effect control and ±100 the full control effect; potency means the concentration at half of the fitted maximal effect.

SMILES	Gal4-VP16 FLuc	RORgamma inh	ALOX12 inh	ELG1 DNA repair	DT40 TDP1 CPT	DT40 TDP1 no CPT
c1ccc2c(c1)OCCOCCOCCOCCOCCOc1ccccc1OCCOCCOCCO2	?	?	-2.5%	?	8.2µM*	14.6µM*
NC(=O)C(Sc1ccc2ccccc2c1)c1ccccc1 (configuration not stated)	.	.	14.5%	.	.	.
O=C(/C=C/c1ccc(F)cc1)NCCc1ccccn1	.	.	28.5%	.	.	.
O=C(Nc1cccc(Cl)c1)c1ccc(F)c(S(=O)(=O)N2CCC3(CC2)OCCO3)c1	.	.	?	.	14.6µM*	13µM*
O=C(CC1=C2CCCCC2N(Cc2ccccc2)C1=O)NC1CC1 (configuration not stated)	.	.	29.8%	.	.	.
COC(=O)c1c(C)cccc1C1CN=NC12Cc1ccccc1C2=O (configuration not stated)	.	.	1.1%	.	14.6µM*	?
Cn1cc(C(C(=O)O)N2CCN(C=O)CC2)c2cc(C(=O)O)ccc21 (configuration not stated)	.	.	-42.5%	.	.	.
O=C(/C=C/c1ccc2c(c1)OCO2)N1CCOCC1	1.8%	7.2%	0.0%	?	-11.0%	-5.5%
O=C(N/N=C/C1C(c2ccccc2)C1(Cl)Cl)c1cccc(Br)c1 (configuration not stated)	6.31µM*	4.47µM*	7.5%	?	?	?
COCCOC(=O)c1c(-c2ccccc2)c(-c2ccccc2)nn(C)c1=O	.	.	-18.9%	.	?	20.6µM*
CC1CCN(CC(O)COCCOc2ccc(Br)cc2)CC1 (configuration not stated)	-13.5%	9.7%	-18.2%	-1.9%	-19.8%	?
O=C(CSc1ccccn1)NC1CCCc2c1cnn2-c1ccccc1F (configuration not stated)	.	.	-5.2%	.	-26.3%	16.4µM*
Cc1nc(C2CCN(C(=O)CNC(N)=O)CC2)cc(N2CCOCC2)n1	.	.	65.7%	.	.	.
Cc1nc(N2CCC(C(=O)NC3CCCCCC3)CC2)cc(C(F)(F)F)n1	.	.	10.3%	.	.	.
CCCCOC(=O)c1ccc(NC(=O)COC(=O)C2CC2C)cc1 (configuration not stated)	.	.	8.1%	.	-27.0%	?
CCN(CC)S(=O)(=O)c1cccc(NC(=O)CN2C(=O)NC3(CCOc4ccccc43)C2=O)c1 (configuration not stated)	.	.	-6.9%	-23.2%	16.4µM*	?
OC1c2cc(Br)ccc2N=C2CCCN21 (configuration not stated)	-7.2%	23.4%	-1.2%	?	11.6µM*	18.4µM*
CC(=O)n1cc([C@@H]2C=C(C(=O)NCc3ccccc3)O[C@H](OCc3ccc(CO)cc3)C2)c2ccccc21	-2.6%	0.6%	-7.9%	?	7.31µM*	9.2µM*
Cc1ccc(C(=O)N2CCN(c3cccc(C)c3C)CC2)o1	.	.	?	-11.6%	16.4µM*	?
COc1cc(Cl)ccc1S(=O)(=O)N1CCC(C(N)=O)CC1	.	.	-11.1%	.	.	.
COc1ccccc1NC(=O)c1cc(-c2ccco2)nc2ccccc12	.	.	15.8µM*	.	.	.
CCN(C(=O)CSc1nc(-c2ccc(C(C)C)cc2)no1)c1ccccc1	.	.	-20.7%	.	14.6µM*	?
COc1ccc(-c2nc3cc(C)ccc3cc2CN2CCC(NC(C)=O)C2)cc1 (configuration not stated)	.	.	3.1%	.	.	.
COc1ccc2oc(=O)c(S(=O)(=O)N3CCC(C)CC3)cc2c1	.	.	-2.9%	.	.	.
Cc1ccc(NC(=O)c2ncn(CCCN3CCN(c4ccccn4)CC3)n2)cc1C	.	.	?	.	?	25.9µM*
SMILES	Gal4-VP16 FLuc	RORgamma inh	ALOX12 inh	ELG1 DNA repair	DT40 TDP1 CPT	DT40 TDP1 no CPT
COc1ccc(Cl)cc1NC(=O)N1CCC2(CC1)N=C(c1ccc(C(C)(C)C)cc1)C(=O)N2	.	.	10.1%	.	.	.
CCOc1ccccc1CN1CCCC(C(=O)c2ccc(OC)c(OC)c2)C1 (configuration not stated)	-0.2%	-19.0%	0.0%	-18.7%	?	?
O=C(CSc1ncnc2ccccc12)Nc1cccc(S(=O)(=O)N2CCOCC2)c1	8.1%	-17.7%	0.8%	9.9%	-18.6%	16.4µM*
CCOC(=O)CSc1nc2ccccc2c(=O)n1CCC(=O)NCCc1ccc(OC)c(OC)c1	-2.6%	-10.1%	0.0%	?	-7.0%	-20.0%
N#Cc1ccc(S(=O)(=O)NCC(=O)N2CCCCCNC(=O)CC2c2ccccc2)cc1 (configuration not stated)	.	.	33.3%	.	.	.
CC(=O)Nc1cccc(-c2ccnc3c2CC(C(=O)NCc2cccc(Cl)c2)O3)c1 (configuration not stated)	.	.	-18.4%	.	3.26µM*	4.11µM*
CCOC(=O)c1cc(N2CCCCC2)nc2ccccc12	.	.	-16.7%	.	23.1µM*	?
Cc1nc2ccc(NC(=O)c3ccc(S(=O)(=O)N(C)c4ccccc4)cc3)cc2s1	-29.7%	?	-0.5%	?	?	23.1µM*
COC(=O)[C@]1(CC(C)C)N[C@H](c2ccc(SC3CCCCC3)c(OC)c2)[C@@H]2C(=O)N(C)C(=O)[C@@H]21	.	.	5.4%	-20.3%	?	18.4µM*
CCOC(=O)C1CCCN(C(=O)c2ccc3nc(-c4cccc(OC)c4)oc3c2)C1 (configuration not stated)	-11.3%	-6.8%	499.6%	?	3.26µM*	2.91µM*
CCOC(=O)COc1c(-c2ccc(OC)cc2)oc2ccccc2c1=O	-2.2%	6.5%	0.0%	?	?	?
O=C(CC1C(=O)NCCN1Cc1ccc(-c2ccccc2)cc1)NCCOc1cccnc1 (configuration not stated)	20µM*	2.8%	0.4%	?	?	16.4µM*
CCCn1cnc2nc(COc3cc(NC(=O)COc4ccc(C)c(C)c4)ccc3C)cc(=O)n21	.	.	-16.8%	.	.	.
O=C(O)CNC(=S)N(Cc1ccccc1)Cc1ccccc1F	1.0%	11.0%	1.0%	18.4%	-0.8%	3.3%
OC(c1cccc(OCc2ccccc2)c1)c1nnc(-c2ccccc2)o1 (configuration not stated)	?	0.2%	0.0%	-14.7%	18.4µM*	18.4µM*
O=C1c2c(-c3ccc(Br)cc3)noc2CCN1Cc1cn(-c2ccccc2)nn1	.	.	8.3%	.	20.6µM*	?
O=C(NNC(=S)NCCc1ccccc1)c1ccccc1	.	.	-3.5%	.	.	.
Cc1ccc(/C=C2/SC(=S)N(CCC(=O)N3CCOCC3)C2=O)cc1	?	-26.5%	0.7%	-2.8%	11.6µM*	16.4µM*
CCSc1ncc(Cl)c(C(=O)N(Cc2ccc(N(C)C)cc2)C2CCS(=O)(=O)C2)n1 (configuration not stated)	-2.4%	-6.8%	?	?	?	-21.4%
